From PubChem BioAssay (Tox21) come the findings set out here.

Where “and” joins values, the source holds several entries; their conditions need not be identical. Equal values may be shown once. Values without a mark were called inactive. Calls of active or inactive are those of the source. Unless noted, the call rests on the fitted dose curve; in most records, active means well fitted curve in the direction sought with a large enough effect in the repeat runs; inconclusive means weak or mixed curves; inactive means no such curve, though single readings can be large; an effect the other way counts as inactive or inconclusive.

The nature of assay [1]: qHTS assay to identify small molecule antagonists of the glucocorticoid receptor (GR) signaling pathway - cell viability counter screen (AID 720693). Further: nearly all actives have a fitted effect of over 55% in size.
Assay [2] can be described thus: qHTS assay for identifying genotoxic compounds that show differential cytotoxicity against isogenic chicken DT40 cell lines with known DNA damage response pathways - Rev3 mutant cell line (AID 743014). Further: nearly all actives have a fitted effect of over 55% in size. Further: potency means the concentration at half of the fitted maximal effect.
The nature of assay [3]: qHTS assay to identify small molecule antagonists of the androgen receptor (AR) signaling pathway - cell viability counter screen (AID 743033; further: nearly all actives have a fitted effect of over 45% in size). In general terms: Quantitative high-throughput screening tests each substance at several concentrations.
A short description of assay [4]: qHTS assay to identify small molecule antagonists of the androgen receptor (AR) signaling pathway using the MDA cell line - cell viability counter screen (AID 743041; further: nearly all actives have a fitted effect of over 45% in size; further: potency means the concentration at half of the fitted maximal effect). The essentials: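 Using the breast carcinoma line MDA-kb2 AR-luc, test chemicals were co-incubated with R1881 for 16 h; CellTiter-Fluor reagent, added at 15.5 h, provided a fluorescence measure of live cells.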

Assay [5] is described as follows: qHTS assay to identify small molecule antagonists of the thyroid receptor (TR) signaling pathway - cell viability counter screen (AID 743064). Further: nearly all actives have a fitted effect of over 50% in size. Further: potency means the concentration at half of the fitted maximal effect. In outline:
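Counter screen for cytotoxicity: compound plus T3 (1 nM final) on GH3.TRE-Luc cells, 23.5 h at 37 °C, then fluorescence viability readout with CellTiter-Fluor.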

Assay [6] is described as follows: qHTS assay to identify small molecule antagonists of the thyroid receptor (TR) signaling pathway (AID 743065). Further: nearly all actives have a fitted effect of over 55% in size. Further: potency means the concentration at half of the fitted maximal effect. The essentials: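 Antagonism measured as loss of luciferase signal in GH3 cells stably carrying a TRE-luciferase reporter, co-treated with compound and T3 (1 nM final) for 23.5 h at 37 C. Viability was read in the same well by CellTiter-Fluor.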
For assay [7], the system named is thyroid hormone receptor (rat, GH3 cells). Put plainly: qHTS assay to identify small molecule agonists of the thyroid receptor (TR) signaling pathway (AID 743066; calls by dose curve).
The target of assay [8] is Estrogen receptor (Homo sapiens) (UniProt P03372). Put plainly: qHTS assay to identify small molecule antagonists of the estrogen receptor alpha (ER-alpha) signaling pathway (AID 743069; active means well fitted curve in the direction sought with a large enough effect in the signal ratio in the repeat runs, not every such curve was filed as active; inconclusive means weak or mixed curves, or effect the other way; inactive means no such curve, though single readings can be large or run the other way; the % refers to the signal ratio; further: potency means the concentration at half of the fitted maximal effect). The essentials:
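Fluorescence intensity from a beta-lactamase FRET substrate served as the read-out. Cells: HEK293 with stably integrated ER-alpha-UAS-bla reporter. Agonist 17beta-estradiol was co-added with compounds; incubation 18 hr at 37C, substrate 2 hr at room temperature.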

Assay [9] in a line: qHTS assay to identify small molecule antagonists of the estrogen receptor alpha (ER-alpha) signaling pathway - cell viability counter screen (AID 743074; calls by dose curve; further: nearly all actives have a fitted effect of over 45% in size).
Assay [10] addresses Estrogen receptor (Homo sapiens) (UniProt P03372). Put plainly: qHTS assay to identify small molecule agonists of the estrogen receptor alpha (ER-alpha) signaling pathway (AID 743075; calls by dose curve).
Assay [11] has the same target. Put plainly: qHTS assay to identify small molecule agonists of the estrogen receptor alpha (ER-alpha) signaling pathway using the BG1 cell line (AID 743079). Further: nearly all actives have a fitted effect of over 20% in size. Conditions: BG1Luc4E2 cells, ERE-luciferase agonist, 22 h; activation: at 70.3 µM (top of the series).
Assay [12] in a line: qHTS assay to identify small molecule antagonists of the estrogen receptor alpha (ER-alpha) signaling pathway using the BG1 cell line (AID 743080; calls by dose curve;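 further: BG1 cells stimulated with 17beta-estradiol alongside compound; nearly all actives have a fitted effect of over 25% in size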). The essentials: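 Luminescence from a 4×ERE-luciferase reporter in BG1-Luc-4E2 cells served as read-out. Cells, pre-cultured 5 days in stripped-serum phenol-red-free medium, were exposed to compound with 17beta-estradiol co-stimulation for 21.5 h at 37 C.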

Assay [13] in a line: qHTS assay to identify small molecule antagonists of the estrogen receptor alpha (ER-alpha) signaling pathway using the BG1 cell line - cell viability counter screen (AID 743081).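 Further: compound given together with 17beta-estradiol as the ER stimulus; nearly all actives have a fitted effect of over 45% in size.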
In assay [14] the target is Aromatase (Homo sapiens) (UniProt P11511). Put plainly: qHTS assay to identify aromatase inhibitors (AID 743083). Further: nearly all actives have a fitted effect of over 55% in size. Further: potency means the concentration at half of the fitted maximal effect.
Assay [15] in a line: qHTS assay for identifying genotoxic compounds that show differential cytotoxicity against isogenic chicken DT40 cell lines with known DNA damage response pathways - wild type cell line (AID 743012). Further: nearly all actives have a fitted effect of over 60% in size. Further: potency means the concentration at half of the fitted maximal effect. The essentials:
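Luminescent ATP viability signal (CellTiter-Glo, 30 min RT) recorded after wild type DT40 cells were incubated with compounds for 40 h at 37 C/5% CO2.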

Assay [16] can be described thus: qHTS assay for identifying genotoxic compounds that show differential cytotoxicity against isogenic chicken DT40 cell lines with known DNA damage response pathways - Rad54/Ku70 mutant cell line (AID 743015). Further: nearly all actives have a fitted effect of over 60% in size. Further: potency means the concentration at half of the fitted maximal effect.
Assay [17] deals with Androgen receptor (Homo sapiens) (UniProt P10275). Put plainly: qHTS assay to identify small molecule agonists of the androgen receptor (AR) signaling pathway (AID 743036; active means well fitted activation curve with a large enough effect in the signal ratio in the repeat runs, with a control signal flat, not every such curve was filed as active; inconclusive means weak or mixed curves, or effect the other way; inactive means no such curve, though single readings can be large or run the other way; the % refers to the signal ratio). The essentials: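 In this Tox21 qHTS, 2,000 HEK293 AR-bla cells per well were incubated with compounds for 16 h at 37C and 5% CO2. Fluorescence intensity was recorded 2 h after adding LiveBLAzer B/G FRET substrate at room temperature.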

The target is the same in assay [18]. Put plainly: qHTS assay to identify small molecule agonists of the androgen receptor (AR) signaling pathway using the MDA cell line (AID 743040; further: nearly all actives have a fitted effect of over 20% in size). The essentials:
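Stable MMTV-luciferase reporter in MDA-kb2 cells; note the promoter carries GR as well as AR response elements. 16 h compound treatment, 37C, 0% CO2; ONE-Glo luminescence endpoint.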

Assay [19] has the same target. Put plainly: qHTS assay to identify small molecule antagonists of the androgen receptor (AR) signaling pathway using the MDA cell line (AID 743042; further: nearly all actives have a fitted effect of over 55% in size). In outline: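 Antagonist mode: compounds plus R1881 agonist added to MDA-kb2 AR-luc cells, incubated 16 h at 37C. Luciferase reporter luminescence quantified, with multiplexed CellTiter-Fluor readout for cell viability.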

Assay [20] shares this target. Put plainly: qHTS assay to identify small molecule antagonists of the androgen receptor (AR) signaling pathway (AID 743035; active means well fitted inhibition curve with a large enough effect in the signal ratio in the repeat runs, not every such curve was filed as active; inconclusive means weak or mixed curves, or effect the other way; inactive means no such curve, though single readings can be large or run the other way; the % refers to the signal ratio). In outline: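 Quantitative HTS of the Tox21 10K library used HEK293 AR-UAS-bla cells stimulated with R1881 alongside compound for 16 h at 37C, followed by beta-lactamase FRET detection (LiveBLAzer B/G, 2 h, RT).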

Chain of Aromatase (Homo sapiens) (P11511 whole entry, looked up): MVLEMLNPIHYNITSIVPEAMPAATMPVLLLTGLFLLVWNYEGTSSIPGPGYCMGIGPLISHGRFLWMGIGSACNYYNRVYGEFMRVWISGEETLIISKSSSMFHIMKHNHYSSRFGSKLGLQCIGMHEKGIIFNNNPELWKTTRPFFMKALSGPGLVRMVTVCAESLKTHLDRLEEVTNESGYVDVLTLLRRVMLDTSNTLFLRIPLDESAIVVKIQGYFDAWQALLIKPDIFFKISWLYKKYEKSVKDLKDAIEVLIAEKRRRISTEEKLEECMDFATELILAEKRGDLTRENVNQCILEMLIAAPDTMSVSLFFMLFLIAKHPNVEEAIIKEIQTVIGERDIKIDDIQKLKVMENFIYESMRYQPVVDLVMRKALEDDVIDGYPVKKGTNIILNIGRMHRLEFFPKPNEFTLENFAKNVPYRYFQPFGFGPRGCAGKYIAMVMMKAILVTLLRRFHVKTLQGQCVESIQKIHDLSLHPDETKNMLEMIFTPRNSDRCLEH
Chain of Androgen receptor (Homo sapiens) (P10275 whole entry, looked up): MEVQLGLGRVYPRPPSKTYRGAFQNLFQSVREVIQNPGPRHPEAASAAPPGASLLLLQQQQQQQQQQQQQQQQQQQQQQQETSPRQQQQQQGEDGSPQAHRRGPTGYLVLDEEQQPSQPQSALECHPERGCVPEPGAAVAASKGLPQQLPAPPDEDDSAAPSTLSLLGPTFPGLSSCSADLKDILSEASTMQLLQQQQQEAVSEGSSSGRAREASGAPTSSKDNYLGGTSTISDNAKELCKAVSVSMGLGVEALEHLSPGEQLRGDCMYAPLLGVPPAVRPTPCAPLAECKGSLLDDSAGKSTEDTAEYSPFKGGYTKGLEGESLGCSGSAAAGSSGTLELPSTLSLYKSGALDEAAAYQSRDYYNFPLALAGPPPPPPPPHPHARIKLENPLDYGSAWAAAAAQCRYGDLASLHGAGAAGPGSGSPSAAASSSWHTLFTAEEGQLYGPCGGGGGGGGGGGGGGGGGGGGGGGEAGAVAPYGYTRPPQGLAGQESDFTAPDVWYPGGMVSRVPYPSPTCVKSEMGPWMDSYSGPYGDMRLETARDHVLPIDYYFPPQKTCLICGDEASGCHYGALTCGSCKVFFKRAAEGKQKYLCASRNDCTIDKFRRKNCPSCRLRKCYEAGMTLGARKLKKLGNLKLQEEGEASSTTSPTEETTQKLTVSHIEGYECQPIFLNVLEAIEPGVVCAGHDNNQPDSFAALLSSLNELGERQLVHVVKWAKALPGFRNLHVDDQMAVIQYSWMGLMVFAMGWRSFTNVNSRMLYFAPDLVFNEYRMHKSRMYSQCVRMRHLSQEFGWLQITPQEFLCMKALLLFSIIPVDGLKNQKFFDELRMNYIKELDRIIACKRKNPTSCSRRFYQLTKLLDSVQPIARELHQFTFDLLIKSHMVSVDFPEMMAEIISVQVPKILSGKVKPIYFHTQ
Chain of Estrogen receptor (Homo sapiens) (P03372 whole entry, looked up): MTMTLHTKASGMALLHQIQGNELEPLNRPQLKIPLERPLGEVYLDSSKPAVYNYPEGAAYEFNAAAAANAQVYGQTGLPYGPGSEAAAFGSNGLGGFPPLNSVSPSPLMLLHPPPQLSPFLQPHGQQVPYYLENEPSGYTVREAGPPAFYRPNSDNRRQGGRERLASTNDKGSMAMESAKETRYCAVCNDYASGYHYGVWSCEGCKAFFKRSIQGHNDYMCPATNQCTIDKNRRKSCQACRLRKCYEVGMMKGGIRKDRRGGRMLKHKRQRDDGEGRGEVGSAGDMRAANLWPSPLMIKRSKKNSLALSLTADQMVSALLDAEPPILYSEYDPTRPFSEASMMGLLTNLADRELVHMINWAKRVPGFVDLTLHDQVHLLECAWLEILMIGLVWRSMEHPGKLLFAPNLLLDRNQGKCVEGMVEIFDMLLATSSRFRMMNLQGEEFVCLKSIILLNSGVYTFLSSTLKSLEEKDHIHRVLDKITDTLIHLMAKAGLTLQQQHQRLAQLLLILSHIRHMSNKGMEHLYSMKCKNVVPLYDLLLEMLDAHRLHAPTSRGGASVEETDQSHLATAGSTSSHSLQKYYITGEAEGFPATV

Turning to `CCCCC(CC)COC(=O)COc1ccc(Cl)cc1C` (centres undefined), the Potency result in assay [1], in assay [3], in [4], in assay [5], in assay [6] and in assay [8] was “inactive” each time. Further, the Potency entry in [9], in [10], in assay [11], in [12], in [13] and in assay [14] was “inactive” throughout. Also, in assay [2], the Potency is 68.6 µM (active). For the same molecule, the call in assay [7] was inactive.
In the case of `C/C=C(\C)C(=O)OCCC(C)CCC=C(C)C` (centres undefined), the Potency result in assay [1], in [15], in [3], in [6], in [9] and in assay [13] was “inactive” throughout. Moreover, the result in assay [7] was inactive.
Regarding `O=C(CCCN1CCN(c2ccc(F)cc2)CC1)NC1c2ccccc2CSc2ccccc21` (centres undefined), the Potency entry in [1], in assay [4], in assay [9], in [10], in assay [11] and in [12] was “inactive” in each case. For the same molecule, the Potency in assay [15] was 13.3 µM (active); in [16], 18.8 µM (active); in [6], 10.6 µM (active); in assay [8], 21.3 µM [inconclusive] (active).
On to `CC(C)C(=O)O`, for which the Potency result in assay [1], in assay [15], in assay [16], in [3], in assay [6] and in assay [8] was “inactive” in each case. Also, the Potency result in assay [9], in assay [10], in assay [12], in [13] and in assay [14] was “inactive” each time. In addition, in assay [7], the molecule was classed as inactive.
On to `NC(=O)Nc1ccc(Cl)cc1`, for which the Potency result in assay [1], in assay [2], in assay [16], in [3], in assay [4] and in [8] was “inactive” each time. For the same molecule, the Potency result in assay [10], in assay [11], in assay [12], in [13] and in assay [14] was “inactive” in each case. In [7], the molecule was called inactive.
Regarding `CCCOCCOCCO`, the Potency entry in assay [1], in assay [15], in assay [16], in assay [3], in assay [6] and in assay [8] was “inactive” in each case. For the same molecule, the Potency result in assay [9], in assay [10], in assay [11], in assay [12], in assay [13] and in assay [14] was “inactive” each time. The molecule was called inactive in assay [7].
For `Cc1occc1C(=O)Nc1ccc(C(=O)N2CCC(F)(F)/C(=C\C(=O)N3CCC(N4CCCCC4)CC3)c3ccccc32)cc1`, the Potency entry in assay [1], in [15], in assay [3], in assay [17], in assay [18] and in assay [4] was “inactive” in each case. In addition, the Potency entry in [19], in assay [8], in assay [9] and in assay [10] was “inactive” throughout. For the same molecule, the Potency in [6] was 19.1 µM (active). Besides, the outcome in assay [7] was inactive.
On to `O=C(C(=O)c1ccccc1)c1ccccc1`, for which the Potency result in [1], in assay [2], in [16], in assay [3], in assay [5] and in assay [6] was “inactive” throughout. Also, the Potency entry in assay [9] and in assay [13] was “inactive” in each case. The result in assay [7] was inactive.
In the case of `N#C/C(=C1\SCC(c2ccccc2Cl)S1)n1ccnc1` (centres undefined), the Potency entry in assay [1], in [3], in assay [20], in [17], in assay [4] and in [19] was “inactive” each time. Further, the Potency result in assay [9] and in assay [13] was “inactive” throughout. Also, the figures for the Potency in assay [2], in [16] and in assay [14] were 26.6 µM (active), 29.8 µM (active) and 3.35 µM (active), respectively.
Turning to `CCCCCCCC/C=C\CCCCCCCC(=O)OC(CO)CO`, the Potency entry in assay [1], in assay [15], in assay [3], in [6], in assay [9] and in [13] was “inactive” in each case. Moreover, in assay [14], the Potency entry was “inactive”. In [7], the result was inactive.
Regarding `CCOC(=O)c1ccccc1C`, the Potency entry in assay [1], in [3], in assay [4], in assay [5], in assay [6] and in assay [8] was “inactive” throughout. In addition, the Potency entry in assay [9], in [10], in assay [11], in assay [12], in assay [13] and in [14] was “inactive” throughout. The Potency in assay [2] is 61.1 µM (active). Besides, the molecule was called inactive in assay [7].
As for `N#C/C(=C1/SC[C@@H](c2ccc(Cl)cc2Cl)S1)n1ccnc1`, the Potency result in assay [1], in [3], in [9] and in [13] was “inactive” throughout. Further, the Potency was 21.1 µM (active) and 13.3 µM (active) and 26.6 µM (active) in assay [15]; 26.6 µM (active) and 23.7 µM (active) and 33.5 µM (active) in [16]; 21.1 µM (active) and 13.3 µM (active) in assay [6]. Besides, the molecule was classed as inactive in [7].
Turning to `COCCOC(=O)C1=C(C)NC(C)=C(C(=O)OC/C=C/c2ccccc2)C1c1cccc([N+](=O)[O-])c1` (centres undefined), the Potency result in assay [1], in assay [9], in [10], in [12] and in assay [13] was “inactive” in each case. Also, the Potency in assay [15] is 13.3 µM (active); in assay [16], 11.9 µM (active); in [5] it was 13.3 µM (active); in assay [6], 11.9 µM (active); in [8], 23.9 µM [inconclusive] (active).
Turning to `C=CC(C)=CCC=C(C)C`, the Potency result in [1], in assay [2], in [3], in [4], in assay [5] and in assay [9] was “inactive” in each case. The Potency entry in assay [13] and in [14] was “inactive” throughout. In addition, the molecule was classed as inactive in [7].
Consider `O=C(Nc1ccc([N+](=O)[O-])cc1)Nc1ccc([N+](=O)[O-])cc1`, for which the Potency in assay [15] is 10.6 µM (active); in assay [2] it was 10.6 µM (active); in [16], 11.9 µM (active). In addition, the Potency result in assay [4], in assay [13] and in assay [14] was “inactive” in each case. The call in assay [7] was inactive.
In the case of `CC(C)OCC1CO1` (centres undefined), the Potency result in assay [15], in [16], in [3], in [4], in assay [5] and in assay [6] was “inactive” in each case. The Potency result in [8], in assay [9], in [10], in assay [11], in assay [12] and in [13] was “inactive” each time. Moreover, in assay [14], the Potency entry is “inactive”. Moreover, the call in assay [7] was inactive.
With `CCCC1C(CC)=CC(CC)=CN1c1ccccc1` (centres undefined), the Potency in assay [15] was 2.73 µM (active); in assay [16], 1.93 µM (active); in assay [4], 54.5 µM (active). In addition, the Potency entry in [3], in assay [5], in assay [9] and in [14] was “inactive” each time. Besides, the outcome in [7] was inactive.
`CC(=O)Oc1ccc(C(=C2CCCCC2)c2ccc(OC(C)=O)cc2)cc1`: the Potency entry in assay [15], in [16], in assay [3], in assay [4], in [8] and in assay [9] was “inactive” each time. The Potency result in assay [10], in assay [11], in [12], in assay [13] and in assay [14] was “inactive” in each case.
